Reference: PubChem BioAssay AID1159569 (Broad Institute, 2015)
Entries with a potency or affinity are not part of this list. Results filed as inconclusive are left out. Values without a mark were called inactive. The rule behind the calls is not given here.

assay: HepG2 cell cytotoxicity, dose response, cytotoxicity control, plate reader, dry powder samples (AID 1159569); details: HepG2 cytotoxicity counterscreen; series mostly up to 50 µM; activity change, negative = cytotoxicity: at the top concentration

SMILES | activity change, negative = cytotoxicity
COc1ccc2c3c([nH]c2c1)[C@H](CO)N(C(=O)C1CCOCC1)CC31CCN(Cc2nccs2)CC1 | -3.5%
C[C@@H]1CN([C@H](C)CO)S(=O)(=O)c2ccc(C#Cc3ccccc3F)cc2O[C@H]1CN(C)C(=O)c1ccc2c(c1)OCO2 | -31.9%
C/C=C/c1ccc2c(c1)[C@H]1[C@H](CCN1S(=O)(=O)c1ccccc1C)[C@@H](CO)N2 | -13.2%
CO[C@@H]1CN(C)C(=O)c2ccc(NC(=O)c3ccc4c(c3)OCO4)cc2OC[C@@H](C)N(Cc2ccc3c(c2)OCO3)C[C@H]1C | -20.4%
COc1ccc(C#Cc2cnc3c(c2)C(=O)N([C@H](C)CO)C[C@H](C)[C@H](CN(C)S(=O)(=O)c2cccc(F)c2)O3)cc1OC | -12.1%
COc1ccc2c3c(n(C)c2c1)[C@@H](CO)N(C(=O)C1CCCC1)CC31CCN(C(=O)Nc2cccc(F)c2)CC1 | -32.3%
CCCC(=O)N1CC2(C1)CN(S(=O)(=O)c1ccc(C)cc1)[C@@H](CO)c1[nH]c3cc(OC)ccc3c12 | -20.5%
CC(C)(C)S(=O)N1Cc2cc(C(=O)NCc3ccc(Oc4ccccc4)cc3)nc(-c3cccc(-c4cccc(F)c4)c3)c2[C@@H]1CCO (stereo partly specified) | 2.11%
COc1ccc(-c2ccccc2[C@H]2[C@@H](C#N)N(C(=O)C3CCCCC3)[C@H]2CO)cc1 | -11.1%
C[C@@H](NC(=O)C[C@H]1C[C@@H]2c3cc(NS(=O)(=O)c4ccc(F)cc4)ccc3O[C@@H]2[C@H](CO)O1)c1ccccc1 | -16.7%
COc1ccc(C#Cc2ccc3c(c2)O[C@H](CN(C)S(=O)(=O)c2ccccc2F)[C@@H](C)CN([C@H](C)CO)S3(=O)=O)cc1 | -10.9%
CCCC(=O)Nc1ccc2c(c1)OC[C@@H](C)N(Cc1ccccc1F)C[C@@H](C)[C@H](OC)CN(C)C2=O | -6.21%
C[C@H]1CN([C@@H](C)CO)C(=O)c2c(c3ccccc3n2C)-c2ccccc2CO[C@@H]1CN(C)C(=O)Nc1cccc(C(F)(F)F)c1 | -53.7%
C[C@@H]1CN([C@@H](C)CO)C(=O)Cc2cc(NC(=O)Nc3ccc4c(c3)OCO4)ccc2O[C@@H]1CN(C)CC1CC1 | -11.2%
C[C@H](CO)N1C[C@H](C)[C@@H](CN(C)C(=O)Nc2cccc3ccccc23)Oc2ccc(NC(=O)Nc3ccc(C(F)(F)F)cc3)cc2C1=O | -10.9%
COc1cccc(C#Cc2ccc([C@H]3[C@@H](CO)N(C(=O)c4ccccn4)[C@H]3C#N)cc2)c1 | -1.52%

SMILES | activity change, negative = cytotoxicity
C[C@@H]1CN([C@@H](C)CO)C(=O)c2cccc(NC(=O)Nc3ccc4c(c3)OCO4)c2O[C@@H]1CN(C)C(=O)Nc1ccc2c(c1)OCO2 | -9.01%
CCCNC(=O)Nc1ccc2c(c1)OC[C@@H](C)N(Cc1ccccc1)C[C@@H](C)[C@H](OC)CN(C)C2=O | -20.7%
C[C@H](CO)N1C[C@H](C)[C@@H](CN(C)C(=O)Nc2cccc3ccccc23)Oc2ccc(NC(=O)Cc3cn(C)c4ccccc34)cc2C1=O | -2.74%
O=C(c1ccccc1F)N1CC(=O)N2[C@H](CO)[C@H](c3ccc(-c4cccnc4)cc3)[C@H]2C1 | -2.27%
COc1ccc(C#Cc2ccc3c(c2)O[C@@H](CN(C)S(=O)(=O)c2ccccc2F)[C@@H](C)CN([C@H](C)CO)S3(=O)=O)cc1 | -4.47%
O=C(c1ccccc1F)N1CC(=O)N2[C@H](C1)[C@@H](c1ccc(-c3cccnc3)cc1)[C@@H]2CO | 2.48%
CC(C)NC(=O)Nc1ccc2c(c1)C(=O)N(C)[C@H]1CC[C@H](CC(=O)Nc3ccccc3)O[C@H]1CO2 | -9.14%
C/C=C/c1ccc([C@H]2[C@@H](C#N)N(C(=O)NC3CCCC3)[C@@H]2CO)cc1 | -33.3% [at 56 µM]
COc1ccc2c3c(n(C)c2c1)[C@@H](CO)N(C(=O)c1ccc(F)cc1)CC31CCN(C(=O)Nc2ccc(F)cc2)CC1 | 5.35% [at 16 µM]
C[C@@H]1CN([C@@H](C)CO)C(=O)c2cccc(NC(=O)Nc3ccccc3)c2O[C@@H]1CN(C)C(=O)Nc1ccc(F)cc1 | -2.4%
C[C@@H]1CN([C@@H](C)CO)C(=O)c2cccc(NC(=O)c3nc4ccccc4s3)c2O[C@H]1CN(C)C(=O)Nc1ccc2c(c1)OCO2 | -8.51%
COc1ccc2c3c(n(C)c2c1)[C@@H](CO)N(C(=O)c1ccc(F)cc1)CC31CN(C(=O)Nc2ccc(F)cc2)C1 | -19.1%
O=C(Nc1ccccc1F)N1CCCCN2[C@@H](CO)[C@H](c3ccc(C#Cc4cccnc4)cc3)[C@@H]2C1 | -29.5%
O=C(C1CCCC1)N1CC(=O)N2[C@H](CO)[C@H](c3ccc(-c4cccnc4)cc3)[C@H]2C1 | -11.9%
Cc1ccccc1-c1ccccc1[C@H]1[C@@H](C#N)N(C(=O)c2ccccc2)[C@@H]1CO | -2.64%
